Test results as given in PubChem BioAssay AID938 (National Center for Advancing Translational Sciences (NCATS), 2007).
“And” between values parts separate entries of the source, which are not always exact repeats. Equal values may be shown once. In all, about 73,000 compounds went through this assay and about 1,800 (2.5%) were called active. Roughly 13% stayed inconclusive and do not appear here. The entries come from a sample that favours actives as a whole. A call without a number means that no potency is given here. A number with no mark means an inactive call. Calls follow the shape of the dose curve; as a rule, active = well fitted activation curve with a large enough effect; inconclusive = small, poorly fitted or top-dose-only effect; inactive = no such curve, though single readings can be large or run the other way.
Potency is read from the fitted curve at half-maximal effect.

Assay: qHTS Assay for Agonists of the Thyroid Stimulating Hormone Receptor: Activators of Intracellular cAMP Concentrations in Parental HEK 293; also: nearly all actives have a fitted effect of over 55% in size
Details: parental HEK293 CNG cAMP sensor, membrane potential fluorescence; series mostly up to 57.1 µM
Text: NIH Chemical Genomics Center [NCGC]
NIH Molecular Libraries Screening Centers Network [MLSCN]
PI Name: Dr. Marvin Gershengorn
This cell based assay utilized a cyclic nucleotide gated ion channel (CNG) as a biosensor for cAMP induction. HEK 293 cells stably expressing the modified CNG were purchased from BD biosciences (http://www.atto.com/products/actone/features_benefits.shtml) . Stimulation of cAMP production causes the CNG to open and subsequent membrane depolarization to occur. A fluorescent membrane potential dye (BD biosciences) was utilized to detect cAMP stimulation in cells.
The cells were maintained in DMEM medium (Invitrogen) containing 10 % FBS (Hyclone), 100 units/ml Penicillin, 100 ug/ml Streptomycin (Invitrogen), and 250 ug/ml Geneticin (Invitrogen) and 1 ug/ml Puromycin (Invitrogen) at 37C in 5% CO2. This assay was used as a counterscreen to "qHTS Assay for Agonists of the Thyroid Stimulating Hormone Receptor", to control for compounds signaling through endogenous receptors and other targets of HEK 293 cells.
NCGC Assay Protocol Summary:
High Throughput Screening. Freshly passaged cells were dispensed into 1536-well assay plates at 4 ul/well in DMEM containing phenol red (Invitrogen), 10% FCS (Hyclone), and 100 units/ml Penicillin, 100 ug/ml Streptomycin (Invitrogen) and incubated at 37 C with 5% CO2 for 20 to 36 hrs before the robotic screening. The screen was initiated by addition of 4 ul/well membrane potential dye containing 100 uM RO 20-1724 (Sigma Aldrich), followed by 60 min incubation at room temperature to allow for dye equilibration across the cell membrane. 23 nl/well compound or control was then added to the assay plates, which were incubated for additional 30 min before reading a Envision fluorescence plate reader (Perkin Elmer) in bottom-read mode for fluorescence intensity (emission at 590 nm).
Keywords: cAMP, CNG Ion Channel, quantitative high throughput screening, qHTS, HTS, probe identification, CNG, cAMP, cyclic nucleotide gated ion channel PubChem
In the case of `CCCOC(=O)c1[nH]c2c(c1C)C(=O)CC(c1cc(OC)c(OC)c(OC)c1)C2` (configuration not stated), the Potency is reported as 15.8 µM (active). In the case of `COc1cccc(Cn2c(=O)c(-c3ccccc3)nc3cnc(OC)nc32)c1`, the Potency is reported as “inactive”. For `N#Cc1nc(COc2ccc(-c3ccccc3)cc2)oc1NCc1cccnc1`, the Potency was “inactive”. With `CCOC(=O)NCc1ccc2c(c1)OCO2` the Potency was “inactive”. With `COc1ccc2[nH]c(=O)c(CN(CC3CCCO3)C(=O)Nc3ccccc3)cc2c1` (configuration not stated) the Potency was “inactive”. For `O=C(NC(Cc1ccccc1)C(=O)N1CCCC1C(=O)O)c1ccccc1` (configuration not stated), the Potency was “inactive”. `NS(=O)(=O)c1cc(C(=O)O)c(Cl)c([N+](=O)[O-])c1Cl` showed an activation of -3.67% [at 11.4 µM]. In the case of `Cc1cc2nc3c(=O)[nH]c(=O)nc-3n(C[C@H](O)[C@H](O)[C@H](O)CO)c2cc1C`, the Potency is reported as “inactive”. With `Cc1cc(C)nc(N2CCN(c3ncnc4c3oc3ccccc34)CC2)n1` the Potency was “inactive”. With `Fc1ccc(Br)cc1/C=N/n1cnnc1` the Potency was “inactive”. With `C[C@@H](C(=O)Nc1ccc2ccccc2c1)[C@@H]1C[C@@]1(C)[C@@H](NC(=O)c1cccnc1)c1ccccc1` the Potency was “inactive”. In the case of `COC(=O)c1c(NC(=O)CSc2nc3c(c(=O)n(C)c(=O)n3C)n2C(C)C)sc(C)c1C`, the Potency is reported as “inactive”. `CO[C@H]1COC(=O)[C@@H](OCc2ccccc2)/C=C\[C@H](C)[C@@H](OC)COC(=O)[C@H](OCc2ccccc2)/C=C\[C@@H]1C` showed an activation of -2.98% [at 11.4 µM]. For `CC(C)CNC(=O)C1CCCN(S(=O)(=O)c2ccc(-n3cnnn3)cc2)C1` (configuration not stated), the Potency was “inactive”. In the case of `CC(=O)Nc1ccc(N2CCOCC2)c(C(=O)Nc2cccc(C)c2)c1`, the Potency is reported as “inactive”. In the case of `COc1ccc(/C=C/NC(=O)Cc2ccc(OC)c(OC)c2)cc1`, the activation is reported as 28.5% [at 11.4 µM] and 7.24% [at 11.4 µM]. With `COc1ccc(N2CCN(C3CC(=O)N(c4ccc5c(c4)OCCO5)C3=O)CC2)cc1` (configuration not stated) the Potency was “inactive”. For `CC1CCCN(Cc2nc3c(c(=O)n(C)c(=O)n3C)n2CC(=O)c2ccccc2)C1` (configuration not stated), the Potency was “inactive”. In the case of `COc1ccccc1N(C(=O)Cn1nnc2ccccc21)C(C(=O)NCc1ccco1)c1ccc(C)o1` (configuration not stated), the Potency is reported as 3.98 µM (active). In the case of `Cc1ccc(NC(=O)c2cccc(N(C)C)c2)cc1NC(=O)c1ccc(O)cc1`, the Potency is reported as “inactive”. With `COc1cc(Cl)c(C)cc1NC(=O)CSc1nnc(-c2cccnc2)n1Cc1ccco1` the Potency was “inactive”. With `C1CCC2OC2C1` (configuration not stated) the Potency was “inactive”. For `COc1cccc(Cn2c(=O)c(-c3cc(F)cc(F)c3)nc3cnc(OC)nc32)c1`, the Potency was “inactive”. For `O=C(CNC(=O)c1ccc(Cl)cc1Cl)NCC(=O)Nc1ccccc1N1CCOCC1`, the Potency was “inactive”. For `CC(Cc1cccs1)NC(=O)NC1CCCCC1` (configuration not stated), the Potency was “inactive”. In the case of `Cc1cc(C)c(C#N)c(SCc2ccc3c(c2)OCO3)n1`, the Potency is reported as 20 µM (active). With `COc1ccc(CCN(Cc2cc3cccc(C)c3[nH]c2=O)C(=O)N2CCCC2)cc1OC` the Potency was “inactive”. With `COC(=O)c1ccc(C2C3=C(Nc4nnnn42)c2ccccc2OC3)cc1` (configuration not stated) the Potency was 12.6 µM (active). In the case of `CC(C)CC1(C(=O)NCc2ccccn2)C=CCN1C(=O)c1ccccc1` (configuration not stated), the Potency is reported as 25.1 µM (active). In the case of `N#Cc1ccc(C(c2nnnn2CCc2ccccc2)N2CCCCCC2)cc1` (configuration not stated), the Potency is reported as 15.8 µM (active). With `CC(C)n1c(SCC(=O)Nc2ccccc2N2CCCCC2)nc2c1c(=O)n(C)c(=O)n2C` the Potency was 20 µM (active). In the case of `CCOC(=O)N1CCN(C(=O)C2CCN(c3ncnc4c3sc3cccc(F)c34)CC2)CC1`, the Potency is reported as “inactive”. For `Brc1cc(Br)c(Oc2cc(Br)c(Br)cc2Br)cc1Br`, the Potency was “inactive”. With `COc1ccccc1CN1CC2(CCN(S(=O)(=O)c3ccccc3)CC2)C1` the Potency was “inactive”. With `CCN(CC)CCCCn1c(-c2ccccc2)nc2c(N3CCOCC3)nc(C)nc21` the Potency was “inactive”. In the case of `COC(=O)c1ccccc1NC(=O)Cn1nc(C(F)(F)F)c2c1CCC2`, the Potency is reported as 25.1 µM (active). For `Cc1nnc(N(Cc2ccco2)C(=O)c2ccno2)s1`, the Potency was “inactive”. For `O=C(c1cc(C(F)(F)F)cc(C(F)(F)F)c1)N1CCC[C@@]2(CCN(c3ccccn3)C2)C1`, the Potency was 15.8 µM (active). For `N#Cc1cc2[nH]c(=O)c(=O)[nH]c2cc1[N+](=O)[O-]`, the Potency was “inactive”. In the case of `O=C(O)COc1c(Cl)cc(Cl)c2cccnc12`, the activation is reported as 14.2% [at 11.4 µM]. With `N#Cc1nc(COc2ccc(Cl)cc2)oc1N1CCCC1` the Potency was 15.8 µM (active). In the case of `CCS(=O)(=O)N1CCN(C(=O)c2cccs2)CC1`, the Potency is reported as “inactive”. With `CC(C)C(NC(=O)OCc1ccccc1)C(=O)OCC(=O)N1C(C)CCCC1C` (configuration not stated) the Potency was “inactive”. In the case of `COc1ccc(N2C(=O)CCC(C(=O)N(C)C3CCCCC3)C2c2ccc(OC)c(OC)c2)cc1` (configuration not stated), the Potency is reported as “inactive”. In the case of `CC1(C)CC(=O)C=C(NCCCNC2CCCCC2)C1`, the Potency is reported as “inactive”. In the case of `CCc1ccc(NC(=O)CSc2nnc(-c3cnccn3)n2Cc2ccco2)cc1`, the Potency is reported as “inactive”. In the case of `C=CCOc1ccc(/C=N/n2cncn2)cc1OC`, the Potency is reported as “inactive”.
